“And” between values parts separate entries of the source, which are not always exact repeats. Identical values can stand only once. Out of some 5,500 compounds screened, about 2,000 (36%) were called active. Inconclusive results (about 18%) are left out. Rule as the data show it: active = normalized growth mostly below about 0.91 (no sharp cut-off); inconclusive = no clear call, values can overlap the other calls; inactive = mostly above about 0.92. The list shows a part of the results.
Assay: chemical genetic growth profiling, strain panel (AID 1159580);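 also: tested at 20 µM; growth read once vehicle control cultures reached saturation at 30 °C; 1 = growth at the plate median or of vehicle wells; lower values mean less growth of the strain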
Conditions: growth OD

Measured: normalized growth

O=c1oc2ccccc2cc1[N+](=O)[O-]
active: S. cerevisiae deletion strains, locus YAL013W, strain DEP1, active compounds read low 0.0574 | S. cerevisiae deletion strains, locus YBR229C, strain ROT2, active compounds read low 0.0595 | S. cerevisiae deletion strains, locus YCL061C, strain MRC1, active compounds read low 0.0567 | S. cerevisiae deletion strains, locus YDL101C, strain DUN1, active compounds read low 0.0763 | S. cerevisiae deletion strains, locus YDL134C, strain PPH21, active compounds read low 0.049 | S. cerevisiae deletion strains, locus YDR150W, strain NUM1, active compounds read low 0.0585 | S. cerevisiae deletion strains, locus YEL061C, strain CIN8, active compounds read low 0.0579 | S. cerevisiae deletion strains, locus YGR052W, strain FMP48, active compounds read low 0.114 | S. cerevisiae deletion strains, locus YGR078C, strain PAC10, active compounds read low 0.0524 | S. cerevisiae deletion strains, locus YGR229C, strain SMI1, active compounds read low 0.0596 | S. cerevisiae deletion strains, locus YHR030C, strain SLT2, active compounds read low 0.0818 and 0.0892 | S. cerevisiae deletion strains, locus YHR079C, strain IRE1, active compounds read low 0.106 | S. cerevisiae deletion strains, locus YHR082C, strain KSP1, active compounds read low 0.105 | S. cerevisiae deletion strains, locus YHR087W, strain rtc3, active compounds read low 0.0624 | S. cerevisiae deletion strains, locus YJL095W, strain BCK1, active compounds read low 0.104 | S. cerevisiae deletion strains, locus YJR043C, strain POL32, active compounds read low 0.0547 | S. cerevisiae deletion strains, locus YJR066W, strain TOR1, active compounds read low 0.102 | S. cerevisiae deletion strains, locus YJR075W, strain HOC1, active compounds read low 0.0787 | S. cerevisiae deletion strains, locus YKL171W, strain NNK1, active compounds read low 0.106 | S. cerevisiae deletion strains, locus YKL190W, strain CNB1, active compounds read low 0.0491 | S. cerevisiae deletion strains, locus YKL203C, strain TOR2, active compounds read low 0.0901 | S. cerevisiae deletion strains, locus YLR039C, strain RIC1, active compounds read low 0.0723 | S. cerevisiae deletion strains, locus YLR058C, strain SHM2 (second series), active compounds read low 0.0528 | S. cerevisiae deletion strains, locus YLR085C, strain ARP6, active compounds read low 0.071 | S. cerevisiae deletion strains, locus YLR113W, strain HOG1, active compounds read low 0.137 | S. cerevisiae deletion strains, locus YLR262C, strain YPT6, active compounds read low 0.0758 | S. cerevisiae deletion strains, locus YML094W, strain GIM5, active compounds read low 0.0733 | S. cerevisiae deletion strains, locus YMR219W, strain ESC1, active compounds read low 0.0518 | S. cerevisiae deletion strains, locus YMR263W, strain SAP30, active compounds read low 0.0584 | S. cerevisiae deletion strains, locus YNL153C, strain GIM3, active compounds read low 0.057 | S. cerevisiae deletion strains, locus YNL183C, strain NPR1, active compounds read low 0.119 | S. cerevisiae deletion strains, locus YNL207W, strain RIO2, active compounds read low 0.0939 | S. cerevisiae deletion strains, locus YNL298W, strain CLA4 (second series), active compounds read low 0.0711 | S. cerevisiae deletion strains, locus YNL322C, strain KRE1, active compounds read low 0.0611 | S. cerevisiae deletion strains, locus YNR030W, strain Alg12, active compounds read low 0.0702 | S. cerevisiae deletion strains, locus YOL006C, strain TOP1, active compounds read low 0.0751 | S. cerevisiae deletion strains, locus YOR119C, strain RIO1, active compounds read low 0.0989 | S. cerevisiae deletion strains, locus YOR231W, strain MKK1, active compounds read low 0.106 | S. cerevisiae deletion strains, locus YPL055C, strain LGE1, active compounds read low 0.0749 | S. cerevisiae deletion strains, locus YPL241C, strain CIN2, active compounds read low 0.0745 | S. cerevisiae deletion strains, locus YPL256C, strain CLN2, active compounds read low 0.0976 | S. cerevisiae deletion strains, locus YPR135W, strain CTF4, active compounds read low 0.155 | S. cerevisiae strains, strain wild type, active compounds read low 0.0506

— PubChem BioAssay AID1159580 (chemical genetic matrix, 2015)
